Source: PMC8384837, “Expanding the binding specificity for RNA recognition by a PUF domain”

Columns and labels:
Assay in all cases: yeast three-hybrid, YBZ-1, SC-Leu-His + 0.5 mM 3-AT, 4 days
Conditions in all cases: tags: N-Gal4 AD-HA kept; label: inside an RPR1-promoter hybrid RNA with tandem MS2 sites; ssRNA
[1] = biological target: PUM1 PUF domain R5-GQS (Homo sapiens, UniProt Q14671 828-1176, C1007G;R1008Q;Q1011S)
In short: (§1)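 Each repeat of the Pumilio-1 PUF domain was randomized at its three base-contacting residues, and these libraries were co-expressed from a centromeric plasmid with matching RNA elements in strain YBZ-1. After four days on SC-Leu (input) or SC-Leu-His + 0.5 mM 3-AT (selection), the repeat regions were PCR-amplified and Illumina-sequenced. The interaction score compares variant frequency between input and selection as a log change, computed in log2 with a pseudocount of 1 for absent variants.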

[2] = biological target: PUM1 PUF domain R5-KHT (Homo sapiens, UniProt Q14671 828-1176, C1007K;R1008H;Q1011T)
In short: as §1

[3] = biological target: PUM1 PUF domain R5-KKL (Homo sapiens, UniProt Q14671 828-1176, C1007K;R1008K;Q1011L)
In short: as §1

[4] = biological target: PUM1 PUF domain R5-EKC (Homo sapiens, UniProt Q14671 828-1176, C1007E;R1008K;Q1011C)
In short: as §1

[5] = biological target: PUM1 PUF domain R5-NRF (Homo sapiens, UniProt Q14671 828-1176, C1007N;Q1011F)
In short: as §1

[6] = biological target: PUM1 PUF domain R8-RWV (Homo sapiens, UniProt Q14671 828-1176, N1122R;Y1123W;Q1126V)
In short: as §1

[7] = biological target: PUM1 PUF domain R1-RVV (Homo sapiens, UniProt Q14671 828-1176, S863R;R864V;Q867V)
In short: as §1

[8] = biological target: PUM1 PUF domain R1-YQR (Homo sapiens, UniProt Q14671 828-1176, S863Y;R864Q;Q867R)
In short: as §1

[9] = biological target: PUM1 PUF domain R3-RST (Homo sapiens, UniProt Q14671 828-1176, C935R;R936S;Q939T)
In short: as §1

[10] = biological target: PUM1 PUF domain R3-RDR (Homo sapiens, UniProt Q14671 828-1176, C935R;R936D;Q939R)
In short: as §1

Q: With “GGCUAGAACUAGUGGAUCCCCCGGCGCCCGGCGGCUCGAGCCCGGGUAAGUGUGAAUAGUCUGCAUGCCGCCGGGCGCCAUGCCUGCAGGUCGACUCUAGAAAACAUG” as the sequence, how does the binding signal [1] read?
A: 2.15 log2 enrichment (interaction score)

Q: What about the binding signal [2] of the same sequence?
A: 2.38 log2 enrichment (interaction score)

Q: For “GGCUAGAACUAGUGGAUCCCCCGGCGCCCGGCGGCUCGAGCCCGGGUAAGUGUCAAUAGUCUGCAUGCCGCCGGGCGCCAUGCCUGCAGGUCGACUCUAGAAAACAUG”, which binding signal [3] is on record?
A: 2.13 log2 enrichment (interaction score)

Q: And the binding signal [4]?
A: 2.59 log2 enrichment (interaction score)

Q: What does the source list for “GGCUAGAACUAGUGGAUCCCCCGGCGCCCGGCGGCUCGAGCCCGGGUAAGUGUUAAUAGUCUGCAUGCCGCCGGGCGCCAUGCCUGCAGGUCGACUCUAGAAAACAUG”?
A: binding signal [3]: 2.25 log2 enrichment (interaction score); binding signal [4]: 2.3 log2 enrichment (interaction score); binding signal [5]: 5.64 log2 enrichment (interaction score)

Q: Which results are given for “GGCUAGAACUAGUGGAUCCCCCGGCGCCCGGCGGCUCGAGCCCGGGUAAGUGUAAAUAGUCUGCAUGCCGCCGGGCGCCAUGCCUGCAGGUCGACUCUAGAAAACAUG”?
A: binding signal [6]: 5.01 log2 enrichment (interaction score); binding signal [1]: 3.39 log2 enrichment (interaction score)

Q: For “GGCUAGAACUAGUGGAUCCCCCGGCGCCCGGCGGCUCGAGCCCGGGUAAGUGUAAAUCGUCUGCAUGCCGCCGGGCGCCAUGCCUGCAGGUCGACUCUAGAAAACAUG”, which binding signal [7] is on record?
A: 2.37 log2 enrichment (interaction score)

Q: Which binding signal [6] does the source give for “GGCUAGAACUAGUGGAUCCCCCGGCGCCCGGCGGCUCGAGCCCGGGUAAGCGUAAAUAGUCUGCAUGCCGCCGGGCGCCAUGCCUGCAGGUCGACUCUAGAAAACAUG” here?
A: 5.22 log2 enrichment (interaction score)

Q: Which results are given for “GGCUAGAACUAGUGGAUCCCCCGGCGCCCGGCGGCUCGAGCCCGGGUAAGUGUAAAUUGUCUGCAUGCCGCCGGGCGCCAUGCCUGCAGGUCGACUCUAGAAAACAUG”?
A: binding signal [8]: 6.49 log2 enrichment (interaction score); binding signal [7]: 2.58 log2 enrichment (interaction score)

Q: How did the binding signal [9] turn out when “GGCUAGAACUAGUGGAUCCCCCGGCGCCCGGCGGCUCGAGCCCGGGUAAGUGUAAUUAGUCUGCAUGCCGCCGGGCGCCAUGCCUGCAGGUCGACUCUAGAAAACAUG” was run?
A: 2.83 log2 enrichment (interaction score)

Q: What about the binding signal [10] of the same sequence?
A: 4.8 log2 enrichment (interaction score)
